# From PubChem BioAssay (NCATS)
# Inconclusive results are not listed. Calls of active or inactive are those of the source. The call rests on the fitted dose curve; in most records, active means well fitted cell-killing curve with a large enough effect; inconclusive means small, poorly fitted or top-dose-only effect; inactive means flat fitted curve, though single readings scatter.
# Assay: qHTS of pediatric cancer cell lines to identify multiple opportunities for drug repurposing: Primary screen for BT-37 cells (AID 1347094)
# Conditions: BT-37 viability, CellTiter-Glo luminescence, 48 h; series mostly up to 57.3 µM
# Procedure, shortened: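 Quantitative HTS format: each compound titrated (MIPE 11 points from 0.78 nM, NPC 8 points from 0.59 nM) onto cells plated 5 hours earlier. After 48 h at 37 degrees C, CellTiter-Glo luminescence was recorded.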
# Potency means the concentration at half of the fitted maximal effect.
row,Structure (SMILES),Potency
1,Cc1cc(Nc2cc(N3CCN(C)CC3)nc(Sc3ccc(NC(=O)C4CC4)cc3)n2)n[nH]1,inactive
2,CCOC(=O)C1=C(C)NC2=C(C(=O)CC(C)(C)C2)C1c1ccc(-c2ccccc2)cc1 (centres undefined),3.85 µM (active)
3,COc1cc2ncn(-c3cc(OCc4ccccc4C(F)(F)F)c(C(N)=O)s3)c2cc1OC,19.3 µM (active)
4,O=C(CCCCCCC(=O)Nc1ccc([C@H]2O[C@@H](CSc3nc(-c4ccccc4)c(-c4ccccc4)o3)C[C@@H](c3ccc(CO)cc3)O2)cc1)NO,15.3 µM (active)
5,Cn1c(=O)n(-c2ccc(C(C)(C)C#N)cc2)c2c3cc(-c4cnc5ccccc5c4)ccc3ncc21,0.0544 µM (active)
6,COC(=O)Nc1ccc(-c2nc(N3CCOCC3)c3cnn(C4CCN(Cc5cccnc5)CC4)c3n2)cc1,0.544 µM (active)
7,COCCOc1ccc2c(c1)ncn2-c1ccc2cccc(N3CCC(N)CC3)c2n1,24.3 µM (active)
8,CN1c2cc(O)c(N=NC(N)=O)cc2CC1S(=O)(=O)O (centres undefined),inactive
9,O=C(O)C1(Cc2cccc(Nc3nccs3)n2)CCC(Oc2cccc(Cl)c2F)CC1 (centres undefined),inactive
10,CC(C)=CCCC(C)=CCCC(C)=CCSc1ccccc1C(=O)O,7.69 µM (active)
11,COc1cc(C(=O)N2CCC(N3CCN(C)CC3)CC2)ccc1Nc1ncc2c(n1)N(C)c1ccccc1C(=O)N2C,15.3 µM (active)
12,COc1cccc(-c2ccc(NC(=O)C3=C(C(=O)O)CCC3)c(F)c2)c1,19.3 µM (active)
13,C[C@H]1C[C@@H]2[C@@H]([C@@H](O)C[C@@]3(C)[C@H]2CC[C@]3(O)C(=O)CO)[C@@]2(C)C=CC(=O)C=C12,inactive
14,COc1cc2c(Nc3ccc(NC(=O)c4ccccc4)cc3)ncnc2cc1OCCCN1CCOCC1,30.6 µM (active)
